Out of some 5,500 compounds screened, about 2,000 (36%) were called active. About 18% were inconclusive and are not listed. No stated cut-off is given here; in the data, active means normalized growth mostly below about 0.91 (no sharp cut-off); inconclusive means no clear call, values can overlap the other calls; inactive means mostly above about 0.92. Some of the results follow.
Experiment: chemical genetic growth profiling, strain panel (AID 1159580);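 further: tested at 20 µM; growth read once vehicle control cultures reached saturation at 30 °C; 1 = growth at the plate median or of vehicle wells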
Details: growth OD

Measured: normalized growth

c1ccc2c(CC3=NCCN3)cccc2c1
inactive: S. cerevisiae deletion strains, locus YJR075W, strain HOC1, stronger effect = lower value 1 | S. cerevisiae deletion strains, locus YKL009W, strain mrt4, stronger effect = lower value 1.01 | S. cerevisiae deletion strains, locus YKL068W, stronger effect = lower value 1.01 | S. cerevisiae deletion strains, locus YKL085W, strain MDH1 (second series), stronger effect = lower value 1.02 | S. cerevisiae deletion strains, locus YKL085W, strain MDH1, stronger effect = lower value 1.02 | S. cerevisiae deletion strains, locus YKL160W, strain elf1, stronger effect = lower value 0.984 | S. cerevisiae deletion strains, locus YKL190W, strain CNB1, stronger effect = lower value 1 | S. cerevisiae deletion strains, locus YKR001C, strain vps1, stronger effect = lower value 1.01 | S. cerevisiae deletion strains, locus YKR026C, strain gcn3, stronger effect = lower value 0.984 | S. cerevisiae deletion strains, locus YKR091W, strain srl3, stronger effect = lower value 0.98 | S. cerevisiae deletion strains, locus YLL001W, strain dnm1, stronger effect = lower value 0.986 | S. cerevisiae deletion strains, locus YLL026W, stronger effect = lower value 0.997 | S. cerevisiae deletion strains, locus YLL041C, strain sdh2, stronger effect = lower value 0.972 | S. cerevisiae deletion strains, locus YLR027C, strain aat2, stronger effect = lower value 0.973 | S. cerevisiae deletion strains, locus YLR039C, strain RIC1, stronger effect = lower value 1.04 | S. cerevisiae deletion strains, locus YLR058C, strain SHM2, stronger effect = lower value 1.01 | S. cerevisiae deletion strains, locus YLR102C, strain apc9, stronger effect = lower value 1.02 | S. cerevisiae deletion strains, locus YLR113W, strain HOG1, stronger effect = lower value 0.991 | S. cerevisiae deletion strains, locus YLR221C, strain rsa3, stronger effect = lower value 0.995 | S. cerevisiae deletion strains, locus YLR258W, strain gsy2, stronger effect = lower value 0.991 | S. cerevisiae deletion strains, locus YLR262C, strain YPT6 (second series), stronger effect = lower value 0.97 | S. cerevisiae deletion strains, locus YLR262C, strain YPT6, stronger effect = lower value 1.03 | S. cerevisiae deletion strains, locus YLR268W, strain sec22, stronger effect = lower value 1.02 | S. cerevisiae deletion strains, locus YLR320W, strain mms22, stronger effect = lower value 0.979 | S. cerevisiae deletion strains, locus YLR330W, strain CHS5, stronger effect = lower value 1.01 | S. cerevisiae deletion strains, locus YLR342W, strain FKS1 (second series), stronger effect = lower value 1.03 | S. cerevisiae deletion strains, locus YLR342W, strain FKS1, stronger effect = lower value 0.971 | S. cerevisiae deletion strains, locus YLR357W, strain rsc2, stronger effect = lower value 0.942 | S. cerevisiae deletion strains, locus YLR370C, strain arc18, stronger effect = lower value 0.978 | S. cerevisiae deletion strains, locus YLR371W, strain rom2, stronger effect = lower value 1.04 | S. cerevisiae deletion strains, locus YLR384C, strain iki3, stronger effect = lower value 0.962 | S. cerevisiae deletion strains, locus YLR418C, strain cdc73, stronger effect = lower value 1.02 | S. cerevisiae deletion strains, locus YML016C, strain PPZ1, stronger effect = lower value 1.01 | S. cerevisiae deletion strains, locus YML032C, strain rad52, stronger effect = lower value 1.03 | S. cerevisiae deletion strains, locus YML120C, strain ndi1, stronger effect = lower value 0.977 | S. cerevisiae deletion strains, locus YML124C, strain tub3, stronger effect = lower value 1.02 | S. cerevisiae deletion strains, locus YMR058W, strain fet3, stronger effect = lower value 0.976 | S. cerevisiae deletion strains, locus YMR078C, strain ctf18, stronger effect = lower value 1.02 | S. cerevisiae deletion strains, locus YMR125W, strain sto1, stronger effect = lower value 0.938 | S. cerevisiae deletion strains, locus YMR129W, stronger effect = lower value 0.96 | S. cerevisiae deletion strains, locus YMR205C, strain PFK2, stronger effect = lower value 0.987 | S. cerevisiae deletion strains, locus YMR223W, strain ubp8, stronger effect = lower value 1.01 | S. cerevisiae deletion strains, locus YMR231W, strain pep5, stronger effect = lower value 0.981 | S. cerevisiae deletion strains, locus YMR263W, strain SAP30, stronger effect = lower value 1 | S. cerevisiae deletion strains, locus YMR307W, strain GAS1, stronger effect = lower value 1.01 | S. cerevisiae deletion strains, locus YNL067W, strain RPL9B, stronger effect = lower value 1 | S. cerevisiae deletion strains, locus YNL071W, strain lat1, stronger effect = lower value 0.961 | S. cerevisiae deletion strains, locus YNL128W, strain TEP1, stronger effect = lower value 1.01 | S. cerevisiae deletion strains, locus YNL153C, strain GIM3, stronger effect = lower value 1 | S. cerevisiae deletion strains, locus YNL183C, strain NPR1, stronger effect = lower value 0.957 | S. cerevisiae deletion strains, locus YNL209W, strain ssb2, stronger effect = lower value 0.968 | S. cerevisiae deletion strains, locus YNL233W, strain BNI4, stronger effect = lower value 1.01 | S. cerevisiae deletion strains, locus YNL248C, strain rpa49, stronger effect = lower value 0.963 | S. cerevisiae deletion strains, locus YNL250W, strain rad50, stronger effect = lower value 1.02 | S. cerevisiae deletion strains, locus YNL271C, strain bni1, stronger effect = lower value 1.02 | S. cerevisiae deletion strains, locus YNL298W, strain CLA4, stronger effect = lower value 1.01 | S. cerevisiae deletion strains, locus YNL307C, strain MCK1, stronger effect = lower value 1.03 | S. cerevisiae deletion strains, locus YNL322C, strain KRE1 (second series), stronger effect = lower value 0.958 | S. cerevisiae deletion strains, locus YNL322C, strain KRE1, stronger effect = lower value 1 | S. cerevisiae deletion strains, locus YNR049C, strain mso1, stronger effect = lower value 0.982 | S. cerevisiae deletion strains, locus YNR052C, strain pop2, stronger effect = lower value 1.02 | S. cerevisiae deletion strains, locus YOL006C, strain TOP1, stronger effect = lower value 1.03 | S. cerevisiae deletion strains, locus YOL012C, strain htz1 0.662 | S. cerevisiae deletion strains, locus YOL147C, strain pex11, stronger effect = lower value 1.02 | S. cerevisiae deletion strains, locus YOR001W, strain rrp6, stronger effect = lower value 0.934 | S. cerevisiae deletion strains, locus YOR061W, strain CKA2, stronger effect = lower value 1.01 | S. cerevisiae deletion strains, locus YOR069W, strain VPS5, stronger effect = lower value 1 | S. cerevisiae deletion strains, locus YOR070C, strain gyp1, stronger effect = lower value 1.01 | S. cerevisiae deletion strains, locus YOR080W, strain dia2, stronger effect = lower value 0.965 | S. cerevisiae deletion strains, locus YOR083W, strain WHI5, stronger effect = lower value 0.994 | S. cerevisiae deletion strains, locus YOR106W, strain vam3, stronger effect = lower value 0.97 | S. cerevisiae deletion strains, locus YOR136W, strain idh2, stronger effect = lower value 1.02 | S. cerevisiae deletion strains, locus YOR144C, strain elg1, stronger effect = lower value 1.02 | S. cerevisiae deletion strains, locus YOR184W, strain ser1, stronger effect = lower value 1.02 | S. cerevisiae deletion strains, locus YOR231W, strain MKK1, stronger effect = lower value 1.02 | S. cerevisiae deletion strains, locus YOR265W, strain rbl2, stronger effect = lower value 0.987 | S. cerevisiae deletion strains, locus YOR270C, strain vph1, stronger effect = lower value 0.914 | S. cerevisiae deletion strains, locus YOR290C, strain snf2, stronger effect = lower value 0.984 | S. cerevisiae deletion strains, locus YOR316C, strain cot1, stronger effect = lower value 1.03 | S. cerevisiae deletion strains, locus YPL051W, strain arl3, stronger effect = lower value 0.988 | S. cerevisiae deletion strains, locus YPL055C, strain LGE1, stronger effect = lower value 1.02 | S. cerevisiae deletion strains, locus YPL078C, strain atp4, stronger effect = lower value 0.981 | S. cerevisiae deletion strains, locus YPL106C, strain sse1, stronger effect = lower value 0.968 | S. cerevisiae deletion strains, locus YPL240C, strain hsp82, stronger effect = lower value 0.997 | S. cerevisiae deletion strains, locus YPL241C, strain CIN2, stronger effect = lower value 1 | S. cerevisiae deletion strains, locus YPL256C, strain CLN2, stronger effect = lower value 0.987 | S. cerevisiae deletion strains, locus YPR119W, strain clb2, stronger effect = lower value 1.02 | S. cerevisiae deletion strains, locus YPR141C, strain kar3, stronger effect = lower value 1.03 | S. cerevisiae deletion strains, locus YPR163C, strain tif3, stronger effect = lower value 1.02 | S. cerevisiae deletion strains, locus YPR167C, strain met16, stronger effect = lower value 1.02 | S. cerevisiae deletion strains, strain wtn01, stronger effect = lower value 1.02 | S. cerevisiae strains, strain wild type, stronger effect = lower value 1

— PubChem BioAssay AID1159580 (chemical genetic matrix, 2015)
